Only some compounds are listed: those with a hit (about 2.8% of all), similar ones and a draw of the others.
IP6K1 inh: Primary qHTS assay for small molecule inhibitors of Inositol hexaphosphate kinase 1 (IP6K1); 0.81% of 140,000 active; Inositol hexakisphosphate kinase 1 (Homo sapiens), Q92551; IP6K1 kinase, ADP-Glo luminescence, 2 h; active compounds read low; activity change, % (series mostly up to about 58 µM); in the data active = activity change below about -25%; note: % is set by controls: 0 for no effect and ±100 for the full control effect
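ADP-Glo luminescence measures ADP made by human IP6K1 during a 2 h RT reaction with ATP/IP6 (mix at 1.3 mM/130 uM); top library doses 57.5 and 19.1 uM final.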
KDM5B inh: Primary screen for KDM5B Histone Demethylases FDH-coupled qHTS | Lysine-specific demethylase 5B (Homo sapiens), Q9UGL1 | KDM5B demethylase, FDH-coupled NADH fluorescence (FDH is formaldehyde dehydrogenase) | Potency, µM (highest dose often 57.7 µM), usual class: inhibitors | 2.6% of 220,000 active | AID 1347165, 2019; active = well fitted inhibition curve with a large enough effect; inconclusive = small, poorly fitted or top-dose-only effect; inactive = no such curve, though single readings can be large or run the other way; note: potency is the fitted concentration of half-maximal effect; 0% is about no effect; nearly all actives have a fitted effect of over 70% in size
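Coupled FDH/NAD⁺ fluorescence readout. KDM5BΔAP 200 nM final; compound titration, 10 min RT preincubation; substrate mix 12.5 µM H3K4me3, 25 µM 2-OG, 50 µM Fe(II), 100 µM ascorbate, 0.25 mM NAD⁺, 0.25 U/mL FDH; ΔRFU over 30 min.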
* hit, by the source's call; i = inactive; ? = inconclusive; nt = no result shown.

SMILES	IP6K1 inh	KDM5B inh
CC(C)c1noc(-c2cccn3c(CNC(=O)c4ccc(F)c(F)c4)nnc23)n1	4	11µM*
N#Cc1ccc(CN2CCC[C@H]2c2nc(-c3ccnc(N4CCOCC4)c3)no2)cc1	10	35µM*
CC(C)=CCc1c(O)cc2c(c1O)C(=O)C[C@@H](c1ccccc1)O2	nt	i
CC1CCCCN1Cc1nnc2cc(-c3nc(-c4ccccc4)no3)ccn12 (stereo not drawn)	16	?
COc1ccccc1CC(=O)NCCn1ccn2nc(-c3ccc(C)c(C)c3)cc2c1=O	-17	?
C#CCN(CCC(=O)OC)C(C)C	nt	i
COc1ncc(-c2nccc3c(=O)cc(N(C)c4ccccc4)oc23)cn1	-16	i
Cn1ncc2c(C(=O)NCc3cccnc3)cc(-c3cccnc3)nc21	26	nt
Cn1ncc2c(C(=O)NCc3cccnc3)cc(-c3ccc([S+](C)(=O)[O-])cc3)nc21	-4	79µM*
CN1Cc2cccn2CC1CNC(=O)c1ccoc1 (stereo not drawn)	15	28µM*
CN(C)C(=O)N1CCCN(c2nc3ncccc3o2)CC1	5	28µM*
O=C(NC1CCN(c2cc(-c3ccc(F)cc3)[nH]n2)CC1)c1ccccc1Cl	-5	i
O=C(CCc1ccc(F)cc1)c1ccc2nnc(-c3cncc(Cl)c3)n2c1	12	nt
Cc1ccsc1C(=O)NCC1Cn2cccc2CN1C (stereo not drawn)	-8	32µM*
COC(=O)c1ccc(NC(=O)N2CCn3nnc(CCC(=O)N4CCCC4)c3C2)cc1	13	i
Cc1ccc(NC(=O)CCc2ncc(-c3ccc(F)cc3F)o2)c(C)c1	nt	i
Cc1ccc(-c2cc3c(=O)n(CCNC(=O)c4ccc(N(C)C)cc4)ccn3n2)c(C)c1	0	28µM*
C=C(C)C1CC=C(C)/C(=N\NC(=S)Nc2ccccc2)C1 (stereo not drawn)	nt	i
CCOc1ccccc1NC(=O)Cn1ccn2nc(-c3ccc(F)cc3)c(CO)c2c1=O	1	?
CCc1ccc(-c2nc(C3CC(=O)N(c4ccc(C)cc4)C3)no2)cc1 (stereo not drawn)	0	i
Cc1ccccc1-c1nc(N2CCOCC2)cc2c1CN(CC1CC1)C2=O	17	35µM*
O=C1CO[C@H]2CCN(Cc3ccccn3)CC[C@@H]2N1CCc1cccnc1	-1	?
CC(C)c1ccccc1NC(=O)c1cc(Cl)ccc1F	nt	i
COc1ccc(-c2csc(NC(=O)Cn3cnc4c3c(=O)n(C)c(=O)n4C)n2)cc1F	nt	i
CCOC(=O)CN1C(=O)c2cccnc2Oc2ccccc21	-12	i
SMILES	IP6K1 inh	KDM5B inh
Cc1noc(-c2ccc3c(c2)OCO3)c1C(=O)NCCc1cccc(Cl)c1	15	28µM*
CN(C)S(=O)(=O)N1CCC(Nc2cccnc2)C1 (stereo not drawn)	12	8.9µM*
Cc1cccc(-n2nc(-c3c(C)nc4scc(CC(=O)NCCC(C)C)n4c3=O)cc2C)c1	9	25µM*
Cc1ccc2c(C(=O)NCCN3CCCCC3)cc(NC(=O)C(C)C)cc2n1	16	22µM*
N#Cc1cccc(-c2cn3c(n2)N(C(=O)c2cccnc2)CCC3)c1	10	35µM*
Cc1noc(C)c1CN1CCCC(c2nccn2Cc2ccccc2)C1 (stereo not drawn)	2	i
O=C(NC1CCC(O)CC1)c1ccc(-c2ncc3cnc(-c4ccccc4)cn23)cc1 (stereo not drawn)	0	?
O=C(NCc1cc2n(n1)CCNC2)C1CCCN(c2ccccn2)C1 (stereo not drawn)	5	32µM*
Cc1cc(C(=O)NC2CC2)c2cc(Br)ccc2n1	nt	i
CC(C)c1noc(CN(C)C(=O)c2cc(-c3cnn(C)c3)nc3ccccc23)n1	-3	28µM*
Cc1cccc(NC(=O)CCNC(=O)Cc2ccccc2)c1C	nt	i
CCc1noc(-c2cccn3c(CNC(=O)c4ccccc4Cl)nnc23)n1	1	28µM*
CC(=O)Nc1ccc(CC(=O)N2CCCC(Cc3nncn3-c3ccccc3)C2)cc1 (stereo not drawn)	-13	i
O=C(c1nc2sccn2c1-c1cccnc1)N1CCCCC1	2	nt
CN(CC(=O)N1CCc2nc3cc(-c4ccccc4)[nH]n3c(=O)c2C1)S(=O)(=O)c1cccs1	0	?
Cc1nn2c(c1-c1ccccc1-c1ccccc1)N(C(=O)c1ccnn1C)CCC2	9	i
Cc1ccc(CC(=O)NC2CCN(c3cnn(C)c(=O)c3)CC2)cc1	7	i
Cc1ccccc1CCC1CCCN(C(=O)C2(C)CC2)C1 (stereo not drawn)	10	i
N#Cc1ccc(OCCn2cc(S(=O)(=O)N3CCCC3)ccc2=O)cc1	nt	i
Cn1ccnc1CNc1nccc(-c2cnn(-c3ccccc3F)c2)n1	18	?
Cc1nc2cc(NC(=O)COc3ccc(F)cc3)ccc2o1	nt	i
O=C(Cc1ccc(F)cc1)N1CCN(c2cc(-c3ccc(Cl)cc3)[nH]n2)CC1	15	i
Fc1ccc(CN2CCNc3cnc(OCc4cccnc4)cc3C2)cc1F	-10	?
Cn1ncc2c(C(=O)NCc3cccc(F)c3)cc(-c3cccc(F)c3)nc21	5	nt
O=C(O)c1cccc(-c2ccc(F)cc2)c1	nt	i
SMILES	IP6K1 inh	KDM5B inh
O=C(COc1ccccc1)N1CCNc2cnc(Nc3cccc(F)c3)nc2C1	-7	35µM*
O=C(C1CC1)N1CC[C@](O)(c2ccccc2)[C@H](N2CCCC2)C1	19	16µM*
O=C(NCCN1CCCCC1)c1ccc(-c2nnc3ccc(NC(=O)C4CCC4)cn23)cc1	-3	22µM*
O=S(=O)(N[C@H]1CO[C@H]2[C@@H]1OC[C@@H]2n1nnnc1Oc1ccc(-n2cncn2)cc1)c1cccs1	15	18µM*
Cc1ccc(C(=O)Nc2ccc(-c3nc4ccccc4o3)cc2)cc1	nt	i
CC(C)Oc1cccc(-c2nnc(CCC(=O)NCC3CCCCC3)c(=O)[nH]2)c1	-13	i
Cc1cc(F)cc(CN2CCc3nc(C(=O)Nc4ccccc4)oc3CC2)c1	12	28µM*
COc1ccc(C(NC(=O)Cc2ccccc2)c2nccc3cc(OC)c(OC)cc23)cc1OC (stereo not drawn)	nt	i
CC1CCN(CC2CCCN(C(=O)Cc3cccs3)CC2)CC1 (stereo not drawn)	-5	nt
CC1(COc2ccc3[nH]ccc3c2)COc2ccc(C(=O)N3CCOCC3)cc2N1 (stereo not drawn)	-2	i
Cc1ccc(F)cc1-c1nccc2c(=O)cc(N(C)C)oc12	-8	40µM*
COc1cccc(CN2CC[C@H]3C(=O)NCCCCCCN(Cc4ccncc4)[C@@H]3C2)c1	17	?
O=C1Nc2ccc(-c3ccc(Cl)cc3)cc2C(=O)N2CCN(C(=O)c3cccc(F)c3)C[C@H]12	1	?
COc1ccc(-c2cc3c(=O)n(CCNC(=O)c4ccc(C)s4)ccn3n2)cc1	6	i
CN(C)C[C@@H]1CN(c2ccccn2)C[C@H]1NC(=O)CCn1cccn1	18	?

Bioassay records as filed in PubChem.
